Measured values: PubChem BioAssay AID1671192 (National Center for Advancing Translational Sciences (NCATS), 2021)
Records with an inconclusive call do not appear. Calls of active or inactive are those of the source. Calls follow the shape of the dose curve; as a rule, active = well fitted curve in the direction sought with a large enough effect; inconclusive = small, poorly fitted or top-dose-only effect, or another doubt; inactive = no such curve, though single readings can be large or run the other way.

Biological target: Polyunsaturated fatty acid lipoxygenase ALOX15 (Homo sapiens) (UniProt P16050)
Assay: Counterscreen qHTS for inhibitors of human arachidonate 12S-lipoxygenase (ALOX12): ALOX15 Assay
Procedure, shortened: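 Xylenol orange–ferric complex formation, read as the 573 nm to 405 nm absorbance ratio, tracks product from 50 uM arachidonic acid turned over for 30 min at RT. Enzyme is 40 nM ALOX15, pH 7.5 HEPES buffer, compound-preincubated 15 min.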

Sequence of Polyunsaturated fatty acid lipoxygenase ALOX15 (Homo sapiens) (P16050 whole entry, looked up): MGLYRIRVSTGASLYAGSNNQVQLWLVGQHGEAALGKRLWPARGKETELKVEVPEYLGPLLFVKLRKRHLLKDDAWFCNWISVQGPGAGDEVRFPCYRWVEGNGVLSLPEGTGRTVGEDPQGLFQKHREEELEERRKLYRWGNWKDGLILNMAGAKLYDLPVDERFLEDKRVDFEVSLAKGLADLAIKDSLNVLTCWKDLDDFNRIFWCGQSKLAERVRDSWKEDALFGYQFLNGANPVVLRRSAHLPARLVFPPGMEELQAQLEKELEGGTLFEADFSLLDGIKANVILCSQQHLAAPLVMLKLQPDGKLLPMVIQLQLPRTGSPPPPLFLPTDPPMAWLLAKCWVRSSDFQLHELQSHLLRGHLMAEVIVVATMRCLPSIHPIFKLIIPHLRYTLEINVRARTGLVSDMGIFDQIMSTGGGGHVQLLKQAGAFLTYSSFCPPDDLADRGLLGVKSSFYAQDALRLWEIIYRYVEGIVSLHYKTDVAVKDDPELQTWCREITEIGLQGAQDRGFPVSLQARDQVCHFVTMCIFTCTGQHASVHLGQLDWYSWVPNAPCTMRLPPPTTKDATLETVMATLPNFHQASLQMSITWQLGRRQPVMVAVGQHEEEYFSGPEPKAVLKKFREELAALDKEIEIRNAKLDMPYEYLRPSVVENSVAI

| SMILES | outcome |
| --- | --- |
| CC(C)CNC(=O)c1cc(C2CC2)nc2onc(C3CCNCC3)c12 | inactive |
| COc1ccccc1-c1cccc(CN)c1 | inactive |
| C[S+](=O)([O-])N1Cc2ccccc2CC2(CCCCN2CC2CCNCC2)C1 (stereo unspecified) | inactive |
| O=C(c1ccccn1)N1CCn2c(nn(-c3ccc(Cl)cc3)c2=O)C1 | inactive |
| CC(C)NC(=O)NC1CC2(CCN(Cc3ccc(O)cc3)CC2)c2ccccc21 (stereo unspecified) | inactive |
| Fc1ccc(OC2CN(CC3CC3)C2)cc1F | inactive |
| O=C(c1ccc(C(F)(F)F)cc1)N1CCc2nc(C3CC3)nc(-c3ccc(Cl)cc3)c2C1 | inactive |
| Cc1ccc(C(=O)N2CCc3nc(C4CC4)nc(-c4ccc(Cl)cc4)c3C2)cc1 | inactive |
| O=C1Nc2ccccc2CN(CC2CC2)C12CCNCC2 | inactive |
| CCC(=O)N1Cc2ccccc2CC2(CCCN(CC3CCNC3)C2)C1 (stereo unspecified) | inactive |
| CCC(=O)N1Cc2ccccc2CC2(CCN(CC3CCNC3)C2)C1 (stereo unspecified) | inactive |
| C[S+](=O)([O-])N1CCCC(c2nnc3n2CCNC3)C1 (stereo unspecified) | inactive |
| O=C1NC(=NC2CCCC2)C2(CCN(CC3CC3)C2)N1c1cccnc1 (stereo unspecified) | inactive |
| CN1CC(=O)N(C2CCNC2)Cc2c(NCCCN3CCCCC3)ncnc21 (stereo unspecified) | inactive |
| O=C1NCc2ccccc2CC12CCN(Cc1ccc(Cl)cc1)CC2 | inactive |
| O=[S+]([O-])(c1ccc(Br)cc1)c1nnn2c1nc(NCc1ccc(F)cc1)c1ccccc12 | inactive |

| SMILES | outcome |
| --- | --- |
| O=C1NC(=NC2CCCC2)C2(CCCN([S+](=O)([O-])c3cccc(C(F)(F)F)c3)C2)N1c1cc(F)cc(F)c1 (stereo unspecified) | inactive |
| O=C(c1ccccc1F)N1CCC2(C1)C(=O)N(c1ccccc1)c1ccccc12 (stereo unspecified) | inactive |
| O=C(N1CCOCC1)N1CCN(c2ccc(Cl)nn2)C(=O)C1 | inactive |
| CN1CC(=O)N(C2CCC2)Cc2c(NC3CCNCC3)ncnc21 | inactive |
| O=C1NCc2ccccc2CC12CCN(Cc1c[nH]c3ccccc13)C2 (stereo unspecified) | inactive |
| Cc1ccc(CN2CCC3(Cc4ccccc4CNC3=O)C2)cc1C (stereo unspecified) | inactive |
| Cc1ccc(C(=O)N2CCC(N3Cc4ccccc4C3=O)CC2)cc1 | inactive |
| CCc1ccccc1CN1CCCC12Cc1ccccc1CNC2=O (stereo unspecified) | inactive |
| COc1cccc(N2C(=O)NC(=NC3CCCC3)C23CCCN(CC2CC2)C3)c1 (stereo unspecified) | inactive |
| O=C(NCc1ccc(Cl)nc1)c1cnn2c1CN(C(=O)c1ccccc1)CC2 | inactive |
| COc1ccccc1NC1CN(C(=O)OC(C)(C)C)C1 | inactive |
| O=C1NCc2ccccc2CC12CCN(Cc1cnc3ccccc3c1)CC2 | inactive |
| CC(C)(C)OC(=O)N1CC(Nc2cccc(Oc3ccccc3)c2)C1 | inactive |
| CS(=O)(=O)N1CCC2(CC1)CN(Cc1ccc(O)cc1)Cc1ccccc1O2 | inactive |
| CCC(=O)N1Cc2ccccc2CC2(CCCN(CC3CCNCC3)C2)C1 (stereo unspecified) | inactive |
